# The supplement of paper PMC12645437, “Orthogonal IMiD-Degron Pairs Induce Selective Protein Degradation in Cells” (ACS Chemical Biology, 2025)
# In all, about 8,300 sequences were measured (“log2 fold change of degron read counts, EGFP-low vs EGFP+ sorted cells (limma voom), compound-induced degradation”: median about -1.1, highest 2% from about 3.2 on). What follows is part of a selection rich in the highest values, with near analogues and random picks from the rest.
# T1: CRBN, Q96SW2
# T1 chain: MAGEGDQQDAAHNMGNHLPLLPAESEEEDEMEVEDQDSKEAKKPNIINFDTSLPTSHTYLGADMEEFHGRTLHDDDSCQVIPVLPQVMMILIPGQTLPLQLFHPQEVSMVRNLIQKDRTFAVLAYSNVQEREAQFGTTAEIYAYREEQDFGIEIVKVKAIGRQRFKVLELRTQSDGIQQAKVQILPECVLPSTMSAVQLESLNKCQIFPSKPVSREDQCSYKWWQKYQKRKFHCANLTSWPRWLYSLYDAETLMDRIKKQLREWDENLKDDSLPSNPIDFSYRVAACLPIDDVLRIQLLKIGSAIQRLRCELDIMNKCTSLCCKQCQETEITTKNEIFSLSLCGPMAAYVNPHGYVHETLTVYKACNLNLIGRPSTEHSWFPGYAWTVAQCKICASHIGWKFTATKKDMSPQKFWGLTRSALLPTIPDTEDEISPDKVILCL
# B1: 46F_47M_49E_50I_52G_53H_54T_55F_67L_, Q9UKT9 (peptide)
# chain: FMCEICGHTFTQKGNLLRHIKL
# B2: 46L_47W_49P_50I_52G_53F_54R_55C_67L_, Q9UKT9 (peptide)
# chain: LWCPICGFRCTQKGNLLRHIKL
# B3: 46L_47D_49P_50I_52G_53F_54N_55C_67L_, Q9UKT9 (peptide)
# chain: LDCPICGFNCTQKGNLLRHIKL
# B4: 46L_47W_49P_50I_52G_53F_54N_55C_67L_, Q9UKT9 (peptide)
# chain: LWCPICGFNCTQKGNLLRHIKL
# B5: 46L_47I_49P_50I_52G_53F_54R_55C_67L_, Q9UKT9 (peptide)
# chain: LICPICGFRCTQKGNLLRHIKL
# B6: 46L_47G_49P_50I_52G_53F_54R_55C_67L_, Q9UKT9 (peptide)
# chain: LGCPICGFRCTQKGNLLRHIKL
# B7: 46L_47A_49P_50I_52G_53F_54N_55C_67L_, Q9UKT9 (peptide)
# chain: LACPICGFNCTQKGNLLRHIKL
# B8: 46F_47R_49P_50I_52G_53A_54I_55F_67L_, Q9UKT9 (peptide)
# chain: FRCPICGAIFTQKGNLLRHIKL
# B9: 46F_47T_49E_50Q_52G_53A_54Q_55F_67L_, Q9UKT9 (peptide)
# chain: FTCEQCGAQFTQKGNLLRHIKL
# B10: 46F_47F_49P_50I_52G_53H_54V_55F_67L_, Q9UKT9 (peptide)
# chain: FFCPICGHVFTQKGNLLRHIKL
# B11: 46F_47A_49P_50I_52G_53H_54T_55F_67L_, Q9UKT9 (peptide)
# chain: FACPICGHTFTQKGNLLRHIKL
# B12: 46F_47K_49N_50V_52G_53A_54V_55F_67L_, Q9UKT9 (peptide)
# chain: FKCNVCGAVFTQKGNLLRHIKL
# B13: 46F_47W_49E_50I_52G_53A_54H_55F_67L_, Q9UKT9 (peptide)
# chain: FWCEICGAHFTQKGNLLRHIKL
# B14: 46F_47L_49E_50I_52G_53A_54H_55F_67L_, Q9UKT9 (peptide)
# chain: FLCEICGAHFTQKGNLLRHIKL
# B15: 46F_47T_49E_50I_52G_53A_54H_55F_67L_, Q9UKT9 (peptide)
# chain: FTCEICGAHFTQKGNLLRHIKL
# B16: 46F_47C_49E_50I_52G_53A_54H_55F_67L_, Q9UKT9 (peptide)
# chain: FCCEICGAHFTQKGNLLRHIKL
# B17: 46F_47F_49E_50I_52G_53A_54H_55F_67L_, Q9UKT9 (peptide)
# chain: FFCEICGAHFTQKGNLLRHIKL
# B18: 46F_47N_49E_50I_52G_53A_54H_55F_67L_, Q9UKT9 (peptide)
# chain: FNCEICGAHFTQKGNLLRHIKL
# B19: 46F_47I_49E_50I_52G_53A_54H_55F_67L_, Q9UKT9 (peptide)
# chain: FICEICGAHFTQKGNLLRHIKL
# B20: 46F_47Q_49E_50I_52G_53A_54H_55F_67L_, Q9UKT9 (peptide)
# chain: FQCEICGAHFTQKGNLLRHIKL
# B21: 46F_47A_49E_50I_52G_53A_54H_55F_67L_, Q9UKT9 (peptide)
# chain: FACEICGAHFTQKGNLLRHIKL
# B22: 46F_47Y_49E_50I_52G_53A_54H_55F_67L_, Q9UKT9 (peptide)
# chain: FYCEICGAHFTQKGNLLRHIKL
# B23: 46F_47M_49E_50I_52G_53A_54H_55F_67L_, Q9UKT9 (peptide)
# chain: FMCEICGAHFTQKGNLLRHIKL
# B24: 46F_47E_49E_50I_52G_53A_54H_55F_67L_, Q9UKT9 (peptide)
# chain: FECEICGAHFTQKGNLLRHIKL
# B25: 46L_47M_49E_50I_52G_53F_54L_55C_67L_, Q9UKT9 (peptide)
# chain: LMCEICGFLCTQKGNLLRHIKL
# B26: 46L_47G_49E_50I_52G_53F_54F_55C_67L_, Q9UKT9 (peptide)
# chain: LGCEICGFFCTQKGNLLRHIKL
# B27: 46F_47I_49E_50Q_52G_53A_54E_55F_67L_, Q9UKT9 (peptide)
# chain: FICEQCGAEFTQKGNLLRHIKL
# B28: 46F_47M_49S_50V_52G_53H_54P_55F_67L_, Q9UKT9 (peptide)
# chain: FMCSVCGHPFTQKGNLLRHIKL
# Target: T1, CRBN, Q96SW2
# Assay: log2 fold change of degron read counts, EGFP-low vs EGFP+ sorted cells (limma voom), compound-induced degradation; higher = more compound-induced degradation of the degron-EGFP fusion; degrons are variants of IKZF1/3 zinc finger 2; compound dose not given here
# Conditions: Jurkat, 18 h
# [1] = compound: compound 19 (5-tert-butyl-thalidomide)
# [2] = compound: compound 22 (5-morpholino-thalidomide)
# [3] = compound: compound 33 (diphenyl IMiD analogue)
# 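Further: pooled lentiviral library of zinc finger degron-EGFP fusions in mCherry-positive Jurkat cells, FACS-sorted after compound exposure, with degron abundance counted by next-generation sequencing.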
Sequence,log2 fold change of degron read counts [1],log2 fold change of degron read counts [2],log2 fold change of degron read counts [3],log2 fold change of degron read counts (compound: thalidomide)
B1,-3.32,-4.22,-2.78,-3.14
B2,3.02,3.7,2.31,2.05
B3,-0.713,-1.04,-0.142,0.706
B4,2.43,3.5,2.36,1.53
B5,0.753,2.24,1.19,2.84
B6,3.17,2.04,0.549,1.14
B7,2.23,1.61,1.93,1.49
B8,-1.29,-0.543,0.89,1.18
B9,-2.06,-1.12,0.532,-0.012
B10,-0.996,-1.35,-1.19,-1.12
B11,-2.03,-2.66,-2.44,-2.56
B12,-2.44,-2.91,-3.25,-2
B13,3.45,3.78,2.18,1.05
B14,0.729,-1.66,0.445,0.792
B15,0.467,0.746,1.69,2.11
B16,2.06,0.682,1.31,1.03
B17,3.34,3.33,2.07,1
B18,2.65,0.0954,-0.0262,-0.422
B19,-0.091,1.87,1.79,2.1
B20,-0.0399,0.799,0.886,3.17
B21,3.32,1.02,0.285,-0.547
B22,3.61,3.49,2.57,1.24
B23,-0.196,-0.917,1.94,0.547
B24,-0.919,-2.34,1.1,1.26
B25,-1.21,-1.08,0.82,0.189
B26,1.15,0.461,0.628,0.198
B27,-2.28,-1.92,-1.09,-0.382
B28,-2.27,-1.78,-1.3,-1.51
